Laboratory results as given in PubChem BioAssay (NCI).
Values joined by “and” are separate entries in the source; they are usually repeats but may differ in a detail not shown here. Equal entries are not always repeated. This is part of a sample that, as a whole, favours compounds with a hit. Of some 83,000 tested, about 20% had one in any assay.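 Values shown are percent growth following 48 h exposure of cells in 96-well plates to a single concentration of compound; below 10 was considered active.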 Active and inactive are the calls of the source.

Tested on: MDA-MB-468 breast
Assay: NCI-60 one-dose screen, 48 h (100 = growth as untreated, 0 = no growth, -100 = all killed)
Settings: 10 µM unless noted

Compound	growth
COC(=O)/C=C1\S/C(=N\Nc2ccc([N+](=O)[O-])cc2[N+](=O)[O-])N(C2CCCCC2)C1=O	45.1% (inactive)
C=CC(=O)N[C@H](/C=C/C(=O)OCC)Cc1ccc(-c2cc(Cl)cc(Cl)c2)cc1	88% (inactive)
COc1ccc2[nH]cc(-c3nonc3-c3c[nH]c4ccc(Br)cc34)c2c1	77.8% (inactive)
CN(C)CCNC(=O)c1ccc(-c2nc3ccc4[nH]ncc4c3c3c2CCC3)cc1	-55.3% (active)
Cc1ccc2c(-c3nnc(N)s3)cc(=O)oc2c1C	95.6% (inactive)
O=c1c2cc(F)ccc2sc2c(NCCO)nc3ccccc3c12	80.3% (inactive)
O=S(=O)(Nc1ccc(-c2nc(-c3cccc(OCCN4CCOCC4)c3)c(-c3ccnc(Br)c3)[nH]2)cc1)c1ccccc1	1.46% (active)
Brc1ccc2[nH]cc(-c3nc(-c4c[nH]c5ncccc45)cs3)c2c1	43.6% (inactive)
O=C(c1nc2ccccc2[nH]1)C1C(c2ccc(F)cc2)C2CC3CCCCC3N2[C@@]12C(=O)Nc1ccc(Cl)cc12 (stereo not given in full)	41.6% (inactive)
NC(=S)Cc1ccccc1	89.8% (inactive)
COC1CC(N)C2OC(c3ccccc3)OCC2O1 (stereo not given)	109% (inactive)
CCCCCCN(CCCCCC)c1ccc(/C=C2/SC(=O)NC2=O)c(C)c1	80.6% (inactive)
O=C(Nc1c(Cl)cc(Cl)cc1Cl)ON=C1CCCCC1	96.7% (inactive)
CCOC(=O)NCCc1nc2c([nH]1)c(=O)n(C)c(=O)n2C	112% (inactive)
O=C(NCCc1ccccn1)OCc1nc2nc(Cl)nc(N3CCOCC3)c2[nH]1	24.9% (inactive)
COc1ccc2cc1Oc1ccc(cc1)C[C@H]1c3c(cc4c(c3Oc3cc5c(cc3OC)CCN(C)[C@@H]5C2)OCO4)CCN1C	7.08% (active)
Oc1c(Cl)cc(Cl)cc1Sc1cc(Cl)cc(Cl)c1O	84% (inactive) and -2.78% (active) and 67.9% (inactive)
CCCCn1c(Cc2ccc(OC)cc2)nc2cc(OC)c(OC)cc2c1=O	46.7% (inactive)
COc1ccc(/C(C)=C(\c2ccc(Cl)cc2)c2ccc(OCCN(C)C)cc2)cc1F	66.2% (inactive)
CN1CCN(C(=O)[C@]2(C)CC[C@]3(C)CC[C@]4(C)C(=CC(=O)[C@@H]5[C@@]6(C)CCC(=O)NC(C)(C)[C@@H]6CC[C@]54C)[C@@H]3C2)CC1	101% (inactive)

Compound	growth
COC(=O)c1ccc(NC(N)=NCC(C)(C)COc2ccc(C(F)(F)F)cc2)nc1	17.1% (inactive)
COc1cc(OC)c(NC(=O)n2ncc3cc(Nc4ncnc5ccccc45)ccc32)cc1Cl	-5.26% (active)
COc1ccc2c3c(c4ccccc4cc13)C(=O)N(CCN(C)CCN)C2=O	-76.5% (active)
C=C(C)[C@@H]1CC[C@]2(COCCC#N)CC[C@]3(C)[C@H](CC[C@@H]4[C@@]5(C)Cc6c([nH]c7ccccc67)C(C)(C)[C@@H]5CC[C@]43C)[C@@H]12	115% (inactive)
O=C(Nc1ncc(Cc2ccccc2)s1)c1ccc2c(c1)OCCCO2	7.91% (active)
Nc1ncnc2c1N=C(c1ccc(F)cc1)CC(c1cccc(Nc3ccnc4cc(Cl)ccc34)c1)N2 (stereo not given)	74.1% (inactive)
COc1ccc(C2[C@@H](c3ccccc3)C(=O)N2c2cc(OC)c(OC)c(OC)c2)cc1F (stereo not given in full)	-4.41% (active)
Cc1ccc2nc(NC(=O)CSc3nc(-c4ccccc4)c(C#N)c(=O)n3Cc3ccccc3)sc2c1	102% (inactive)
COc1cc(C(=O)NC(=S)Nc2ccc3ccccc3c2)cc(OC)c1OC	95.5% (inactive)
CC(C)N=c1cc2n(-c3ccc(Cl)cc3)c3ccccc3nc-2cc1Nc1ccc(Cl)cc1	-45.1% (active) and -53.3% (active) and -42.4% (active)
COc1cccc(NC(=O)c2cccc(-c3cc(=O)c4c(OC)c(OC)c(OC)cc4o3)c2)c1	79% (inactive)
COc1ccc(/C=C(\C#N)n2nnc3cc(F)c(F)cc32)c(OC)c1OC	35.3% (inactive)
N[C@@H](Cc1cn(-c2c3ccccc3nc3ccccc23)nn1)C(=O)O	96.8% (inactive)
NC1C2CCC1CN(c1cnc(C(=O)Nc3cc(F)cc4cccnc34)cn1)C2 (stereo not given)	-4.02% (active)
COc1cc(C(=O)/C=C/c2ccc(OCCCCCC[P+](c3ccccc3)(c3ccccc3)c3ccccc3)cc2)cc(OC)c1OC	-58.6% (active)
COc1ccc(/C=C/c2c(C(=O)/C=C/c3ccc(C(F)(F)F)cc3)c(C)nc3ccccc23)cc1	-54.5% (active)
COc1ccc(-c2nc(N/N=C/c3cccc(Br)c3)nc(N3CCOCC3)c2C#N)cc1	73.4% (inactive)
CCN1C(=O)N(CC)C2SC(N/N=C/C=C/c3ccccc3OC)=NC21 (stereo not given)	36.8% (inactive)
CC1=C(NCCN2CCCC2)C(=O)c2c(OCc3ccc(C(F)(F)F)cc3)cccc2C1=O	82.2% (inactive)
O=C(NCc1ccccc1)C1CN(c2ccc(Cl)cc2)N(c2ccc(Cl)cc2)C1=O (stereo not given)	71.5% (inactive)
